Results as given in PubChem BioAssay AID431 (Sanford-Burnham Center for Chemical Genomics, 2006).
Hit rate of the full screen: of about 63,000 compounds, about 1,100 (1.7%) were called active.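 Rule for the calls: active = compounds whose percent cytotoxicity in the single-dose primary screen, scaled between solvent and toxic-drug controls, exceeds 50; inactive = the rest.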 Shown is part of a subset that was picked to be rich in actives. Entries with a potency or affinity are not part of this list.

assay: viability loss of HPDE-C7K cells – cell-based, fluorescence, HTS, primary screen (AID 431); conditions: HPDE-C7K KRASV12 cells, Alamar Blue viability, 48 h; at 10 µM; hits give high values;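 note: 0% = DMSO solvent wells and 100% = doxorubicin-treated wells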

| Compound | cytotoxicity |
| --- | --- |
| CCOc1ccccc1C1CC(=O)Nc2cc3c(cc21)OCO3 (stereo unspecified) | 55.9% (active) |
| CC1CCCCN1C(=O)CSc1nc(C2CC2)nc2c1cnn2-c1ccccc1 (stereo unspecified) | 1.1% (inactive) |
| C=CCn1c(=O)c(C(=O)Nc2nnc(C)s2)c(O)c2ccccc21 | 9.1% (inactive) |
| O=C(O)CC(CNS(=O)(=O)c1ccccc1)c1ccccc1 (stereo unspecified) | 0% (inactive) |
| CC(=O)Nc1cc2c(cc1C(=O)C(C)C)OCCO2 | -0.7% (inactive) |
| Nc1cccc(-c2nc3ccc(N)cc3s2)c1 | 50.7% (active) |
| Cn1c(=O)c2cc(S(=O)(=O)N3CCN(c4cccc(C(F)(F)F)c4)CC3)ccc2n(C)c1=O | -3.4% (inactive) |
| CC1(C)CNC(=O)c2sc(NC(=O)CN3CCOCC3)nc2C1 | 0.1% (inactive) |
| COc1ccc(-n2c(SCC(=O)c3c(N)n(C)c(=O)n(C)c3=O)nc3ccccc32)cc1 | 7.4% (inactive) |
| O=C(Cn1cccc1)Nc1ccc(F)cc1F | 1% (inactive) |
| Cc1ccc(C(=O)CSC2=C(C#N)C(c3ccco3)C3=C(CC(C)(C)CC3=O)N2)cc1 (stereo unspecified) | 18.2% (inactive) |
| C=CCn1c(SCc2csc(C)n2)nc2scc(-c3ccc(C)o3)c2c1=O | 80.2% (active) |
| C=CCn1c(N)c(C(=O)Nc2ccccc2)c2nc3ccccc3nc21 | 60.6% (active) |
| O=S(=O)(NCc1cccs1)c1cccc2cccnc12 | 6.5% (inactive) |
| O=C(CSc1nnc(Cc2ccccc2)o1)Nc1ccc(Br)cn1 | -11.2% (inactive) |
| CN(C)CCOc1nc(-c2ccccc2)nc2c1oc1ccccc12 | 56.8% (active) |
| O=C(NCc1ccc2c(c1)OCO2)c1cccc(Cl)c1 | 3.6% (inactive) |
| CCOC(=O)c1[nH]c2ccccc2c1NC(=O)CN1CCCCC1 | -11.1% (inactive) |
| COc1ccc(NC2C=CS(=O)(=O)C2)c(OC)c1 (stereo unspecified) | 4.8% (inactive) |
| CC(=O)N1CCc2ccc(C(=O)CN3CCN(c4cccc(C)c4C)CC3)cc21 | -16.3% (inactive) |
| COCCNC(=O)C(c1ccc(C)o1)N(C(=O)c1snc(C(N)=O)c1N)c1cccc(C)c1 (stereo unspecified) | -12.1% (inactive) |

| Compound | cytotoxicity |
| --- | --- |
| CN1CCN(S(=O)(=O)c2ccc(NC(=O)c3ccc(Br)o3)cc2)CC1 | -14.1% (inactive) |
| Cc1c(NC(=O)COC(=O)C2CC3C=CC2C3)c(=O)n(-c2ccccc2)n1C (stereo unspecified) | -2.3% (inactive) |
| O=C(CN(C(=O)Cn1nnc(-c2cccs2)n1)c1cnc2ccccc2c1)NCC1CCCO1 (stereo unspecified) | -3.6% (inactive) |
| O=C(Cn1ncc2c(=O)oc3ccccc3c21)NC1CC1 | -0.5% (inactive) |
| CCN1CCN(C(=O)C2CCN(Cc3nc(-c4cccc(Cl)c4)oc3C)CC2)CC1 | 1.9% (inactive) |
| O=C(CN(C1CCCCC1)S(=O)(=O)c1ccccc1)NCc1cccnc1 | 73.1% (active) |
| Cc1cc(NC(c2cccnc2)c2ccc3cccnc3c2O)no1 (stereo unspecified) | 24.3% (inactive) |
| COc1ccc(C2CC(=O)N3C(=C2C#N)SCC3(O)c2ccccc2)cc1 (stereo unspecified) | 12.5% (inactive) |
| COc1ccc(-c2cc(C(=O)N3CCN(c4ccccn4)CC3)c3ccccc3n2)cc1 | 5.9% (inactive) |
| O=C(NC1CCCCC1)C(c1ccccc1F)N(Cc1ccco1)C(=O)Cn1nnc2ccccc21 (stereo unspecified) | 65.1% (active) |
| CCn1c2ccccc2c2nnc(SCCCn3c(=O)[nH]c4ccccc43)nc21 | 2.7% (inactive) |
| CCCC(=O)Nc1ccc(Cl)c(NC(=O)c2ccco2)c1 | 3.9% (inactive) |
| CCC(c1nnnn1C1CCCCC1)N1CCN(C2CCCC2)CC1 (stereo unspecified) | 3.5% (inactive) |
| Cc1cc(N2C(=O)C(=O)/C(=C(/O)c3ccc(F)cc3)C2c2ccc(F)cc2)no1 (stereo unspecified) | 16.6% (inactive) |
| COc1ccc(C(=O)c2c[nH]c3ccccc23)cc1 | 15.5% (inactive) |
| O=C(CN1CCc2ccccc2C1)c1cccs1 | -6.1% (inactive) |
| COC(=O)c1[nH]c2c(c1C)C(=O)CC(c1cccs1)C2 (stereo unspecified) | 75.6% (active) |
| CCOC(=O)c1sc(NC(=O)c2ccco2)nc1C | 5.9% (inactive) |
| CCN(CC)S(=O)(=O)c1cc(C(=O)Oc2ccccc2OC)ccc1OC | 2.8% (inactive) |
| N#Cc1ccc(-c2ccco2)nc1SCC(=O)c1ccc(Cl)cc1 | 19.1% (inactive) |
| OC(COc1ccc(Cl)c2ccccc12)CN1CCN(c2ccccn2)CC1 (stereo unspecified) | 18.3% (inactive) |

| Compound | cytotoxicity |
| --- | --- |
| Cc1ccc(O)c(Sc2cc(C)ccc2O)c1 | 65.2% (active) |
| Cn1c(NCCN2CCOCC2)nc2c1c(=O)n(Cc1cccc(Cl)c1)c(=O)n2C | 22.4% (inactive) |
| N#Cc1ccsc1NC(=O)CSc1ncn[nH]1 | -18.4% (inactive) |
| CCc1cc(C(=O)Cc2nc3ccccc3[nH]2)c(O)cc1O | 20% (inactive) |
| COC(=O)C1=C(N)OC2=C(C(=O)CC(C)(C)C2)C1c1ccoc1 (stereo unspecified) | -4% (inactive) |
| COc1ccccc1C(=O)Nc1nnc(-c2ccc(Cl)cc2)o1 | -0.6% (inactive) |
| O=c1c(C=NCCCn2ccnc2)c(-c2ccccc2)[nH]n1-c1nc2ccccc2s1 | 63.3% (active) |
| CCOc1ccc(C2CC(=O)c3c([nH]c(C(=O)OC)c3C)C2)cc1OC (stereo unspecified) | 6.3% (inactive) |
| O=C(Nc1ccc2oc(-c3ccccc3)nc2c1)c1ccc2c(c1)OCCO2 | 37% (inactive) |
| CCOC(=O)C(C)Oc1ccc(C2NC(=O)NC(C)=C2C(C)=O)cc1Br (stereo unspecified) | 8.9% (inactive) |
| COc1ccc(C(=O)c2ccc(N3CCOCC3)cc2)c(OC)c1 | 4.5% (inactive) |
| Fc1ccc2[nH]c3c(N4CCN(C5CCCCC5)CC4)ncnc3c2c1 | 23.3% (inactive) |
| CC(=O)c1cc2c(cc1NC(=O)CSc1nnc(C)s1)OCO2 | 11.3% (inactive) |
| COC(=O)c1ccccc1NC(=O)NCC1CCCO1 (stereo unspecified) | 8.4% (inactive) |
| COCCCNc1oc(COc2ccc(Cl)cc2Cl)nc1C#N | 18.7% (inactive) |
| Cc1nnc(C)n1/N=C/c1cc(Br)cc(Br)c1O | 86.5% (active) |
| O=C(c1cccc(Cl)c1)N1CCN(c2ccccn2)CC1 | -21.5% (inactive) |
| CCCCn1c(SCC(=O)Nc2nc(C)cs2)nnc1-c1cccnc1 | 2.9% (inactive) |
| CCCNc1nc2c(c(=O)[nH]c(=O)n2C)n1CCC(C)C | 9% (inactive) |
